Measured values reported in PubChem BioAssay (NCATS).
Results filed as inconclusive are left out. A call without a number means that no potency is given here. Active and inactive are the calls of the source. The call rests on the fitted dose curve; in most records, active means well fitted cell-killing curve with a large enough effect; inconclusive means small, poorly fitted or top-dose-only effect; inactive means flat fitted curve, though single readings scatter. Where a SMILES comes first, the peptide text is derived from it. [ ]: non-standard residue; d: D form. pGlu = O=C1CC[C@@H](C(=O)O)N1

assay: qHTS of pediatric cancer cell lines to identify multiple opportunities for drug repurposing: Primary screen for RD cells (AID 1347104); conditions: RD rhabdomyosarcoma viability, CellTiter-Glo luminescence, 48 h; series mostly up to 46 µM; further: nearly all actives have a fitted effect of over 55% in size
Description: Drug repurposing or repositioning has been offered as a strategy for drug development in oncology programs. This approach has special potential for childhood cancers and other rare or orphan diseases, where the expected return on new drug development has been a disincentive to pharmaceuticals. […] In this project we exploit the poly-pharmacology of drugs to discover new indications via phenotypic screening of a panel of 19 well-characterized cell lines derived from solid tumors seen in children and adolescents. The goal is to identify approved drugs with previously unrecognized anticancer properties that has the potential to reveal new mechanisms and biological processes involved in carcinogenesis or drug resistance. We employed a titration-based paradigm (quantitative high-throughput screening or qHTS), where all compounds were tested at multiple concentrations for their effect on cell viability. Concentration-response curves (CRCs) were derived directly from the primary screen, and both potency and efficacy values were used to identify compounds with robust bioactivity profiles. We screened the NIH Chemical Genomics Center (NCGC) Pharmaceutical Collection (NPC) and Mechanism Interrogation Plate (MIPE) small molecule collections of approved and investigational compounds against these cell lines; and measured metabolically active cells after 48 hours of compound treatment as a proxy for cell viability. […] Assay Submitter: Nathalia J. Martinez, National Center for Advancing Translational Sciences, National Institutes of Health, Rockville, MD, USA; email: natalia.martinez@nih.gov Shen, M et al. Quantitative high-throughput phenotypic screening of pediatric cancer cell lines identifies multiple opportunities for drug repurposing. Oncotarget 2017 Dec 19;9(4):4758-4772. PMID 29435139.
The cells were obtained from University of North Carolina (UNC), Pediatric Preclinical Testing Program (PPT), and Coriell Institute (CI). qHTS cell viability assay: Cells were assayed in growth media at a density of 500-1,000 cells/well. Five microliters of cells were dispensed into 1,536-well, white, solid-bottom, TC-treated plates (Greiner Bio One) using a multidrop dispenser and incubated at 37 degrees C, 5% CO2, under a humidified atmosphere for 5 hours. Twenty-three nanoliters of compounds and controls (neutral control DMSO or positive control bortezomib at final concentration of 2.3 µM) were subsequently transferred by Kalypsys pintool. For primary screens, the MIPE collection was tested at 11-point dilutions (final concentrations range from 0.78 nM to 46 µM) and the NPC collection at 8-point dilutions (final concentrations range from 0.59 nM to 46 µM). Compounds tested in follow-up screens were assayed at 11-point dilutions. Cells were incubated for 48 hours, followed by addition of 3 µL of CellTiter-Glo (Promega). After a 15 min incubation at room temperature, samples were analyzed for luminescence intensity using a ViewLux High-throughput CCD imager equipped with clear filters.
Potency means the concentration at half of the fitted maximal effect.

For CCOC(=O)c1ccc(NC(=O)CN2CCCCC2)cc1, which Potency is on record?
Its Potency is “inactive”.

For CC(=O)[C@@]1(O)CC[C@H]2[C@@H]3C[C@H](C)C4=CC(=O)CC[C@]4(C)[C@H]3CC[C@@]21C, which Potency is on record?
Its Potency is “inactive”.

Which Potency does the source give for CCCCNc1ccc(C(=O)OCCN(CC)CC)cc1 here?
The Potency was “inactive”.

For CC(=O)N[C@@H](CO)C(=O)N[C@@H](CC(=O)O)C(=O)N[C@@H](CCCCN)C(=O)N1CCC[C@H]1C(=O)O (Ac-SDKP-OH), which Potency is on record?
Its Potency is “inactive”.

With CC(=O)Nc1ccc(S(=O)(=O)Nc2cc(C)on2)cc1 as the compound, how does the Potency read?
The Potency was “inactive”.

For CCCCCCCCCCCC[N+](C)(C)Cc1ccccc1, which Potency is on record?
The Potency was 9.44 µM (active).

For O=C(CCCl)NCc1ccccc1, which Potency is on record?
The Potency was “inactive”.

With CC(=O)[C@H]1CC[C@H]2[C@@H]3C=CC4=CC(=O)CC[C@@]4(C)[C@@H]3CC[C@]12C as the compound, how does the Potency read?
Its Potency is “inactive”.

For CN1Cc2cc(C(=O)N3CCC(C4CCNCC4)CC3)ccc2N[C@@H](CC(=O)O)C1=O, which Potency is on record?
The Potency was “inactive”.

For O=C1CC(c2ccc(Cl)cc2)CC(=O)N1, which Potency is on record?
Its Potency is “inactive”.

With Clc1ccc2c(c1)Nc1ccccc1S2 as the compound, how does the Potency read?
The Potency was “inactive”.

Which Potency does the source give for C[C@H]1C[C@H](O)c2ccsc2S1(=O)=O here?
The Potency was “inactive”.

For CCOc1ccc(NS(=O)(=O)c2ccc(N)cc2)nn1, which Potency is on record?
The Potency was “inactive”.

Which Potency does the source give for O=C(NN1CCCC1)NS(=O)(=O)c1ccc(Cl)cc1 here?
Its Potency is “inactive”.

Which Potency does the source give for O=C1[C@@H]2[C@H]3CC[C@H](C3)[C@@H]2C(=O)N1CCCCN1CCN(c2ncccn2)CC1 here?
Its Potency is “inactive”.

Which Potency does the source give for Cc1ccccc1N1CCN(CCc2nnc3n2CCCC3)CC1 here?
The Potency was “inactive”.

Which Potency does the source give for CCCCCCCCCCCCCC[N+](C)(C)C here?
Its Potency is 11.9 µM (active).

Which Potency does the source give for COc1cc(C=O)ccc1O here?
Its Potency is “inactive”.

With COc1cc(S(N)(=O)=O)cc(C(=O)O)c1OC as the compound, how does the Potency read?
The Potency was “inactive”.

For COCCOCC(OC)OC, which Potency is on record?
Its Potency is “inactive”.

For CCCCOC(=O)CCCCCCCCC(=O)OCCCC, which Potency is on record?
Its Potency is “inactive”.

Which Potency does the source give for COc1c(N2C[C@@H]3CCCN[C@@H]3C2)c(F)cc2c(=O)c(C(=O)O)cn(C3CC3)c12 here?
The Potency was “inactive”.

Which Potency does the source give for O=C(O)CNC(=O)CNC(=O)CNC(=O)CSC(=O)c1ccccc1 here?
The Potency was “inactive”.

With CCCCCN(CCCOC)C(=O)C(CCC(=O)O)NC(=O)c1ccc(Cl)c(Cl)c1 (stereo not given) as the compound, how does the Potency read?
The Potency was “inactive”.

For O=c1[nH]c(=O)n([C@H]2O[C@H](CO)[C@@H](O)[C@@H]2O)cc1/C=C\Br, which Potency is on record?
Its Potency is “inactive”.

With CCNC(=O)[C@@H]1CCCN1C(=O)[C@H](CCCN=C(N)N)NC(=O)[C@H](CC(C)C)NC(=O)CNC(=O)[C@H](Cc1ccc(O)cc1)NC(=O)[C@H](CO)NC(=O)[C@H](Cc1c[nH]c2ccccc12)NC(=O)[C@H](Cc1cnc[nH]1)NC(=O)[C@@H]1CCC(=O)N1 ([pGlu]HWSYGLRP-NHEt) as the compound, how does the Potency read?
Its Potency is “inactive”.

Which Potency does the source give for CCOC(=O)C(O)c1ccccc1 (stereo not given) here?
The Potency was “inactive”.

For CC1(C)S[C@@H]2[C@H](NC(=O)C(c3ccccc3)S(=O)(=O)O)C(=O)N2[C@H]1C(=O)O (stereo not given in full), which Potency is on record?
The Potency was “inactive”.

Which Potency does the source give for OCCCc1ccccc1 here?
Its Potency is “inactive”.

For Cc1ccc(C(C)OC(=O)C2(C)CCC(C(=O)O)C2(C)C)cc1 (stereo not given), which Potency is on record?
The Potency was “inactive”.

For CC(C)(C)C(=O)OCOC(=O)C1N2C(=O)CC2S(=O)(=O)C1(C)C (stereo not given), which Potency is on record?
The Potency was “inactive”.

Which Potency does the source give for O=C(O)CCCC[C@@H]1SC[C@@H]2NC(=O)N[C@@H]21 here?
The Potency was “inactive”.

For CCOC(=O)c1cc(=O)c2c(OCC(COc3cccc4oc(C(=O)OCC)cc(=O)c34)OC(=O)[C@@H](N)CCCCN)cccc2o1, which Potency is on record?
The Potency was “inactive”.

With NS(=O)(=O)c1cc(C(=O)NN2C[C@H]3[C@H]4CCC(C4)[C@H]3C2)ccc1Cl as the compound, how does the Potency read?
The Potency was “inactive”.

For O=C(O)CCCC[P+](c1ccccc1)(c1ccccc1)c1ccccc1, which Potency is on record?
The Potency was “inactive”.

For O=C(C1CCCCC1)N1CC(=O)N2CCCc3ccccc3C2C1 (stereo not given), which Potency is on record?
The Potency was “inactive”.

For Nc1ccc(C(=O)N2CC3CC(CN(Cc4ccccc4)C3)C2)cc1, which Potency is on record?
The Potency was “inactive”.

Which Potency does the source give for C[C@H]1C[C@H]2[C@@H]3CCC4=CC(=O)C=C[C@]4(C)[C@H]3C(=O)C[C@]2(C)[C@@]1(O)C(=O)CO here?
Its Potency is “inactive”.

For CCCCCCCCCCCCCCCCCCN(C)C, which Potency is on record?
Its Potency is “inactive”.

Which Potency does the source give for Nc1c(I)cc(I)c(C(=O)N(CCC(=O)O)c2ccccc2)c1I here?
The Potency was “inactive”.
